# Source: PubChem BioAssay
# A selection: hits, their analogues and other compounds. The true share with any hit is near 21%.
# RORg inh – qHTS for inhibitors of ROR gamma transcriptional activity; Potency, µM (titrated, usually from 53.6 µM), without a hit: at the top dose activity change, negative = inhibition, hits mostly inhibitors; Nuclear receptor ROR-gamma (Mus musculus), P51450; 310,000 compounds, 5.4% hits; Drosophila S2 Gal4-RORgamma UAS-luciferase reporter, 20 h; AID 2551, 2010; further: potency means the concentration at half of the fitted maximal effect; nearly all actives have a fitted effect of over 60% in size
# Target sequence (P51450 whole entry, looked up, the tested form may be a part): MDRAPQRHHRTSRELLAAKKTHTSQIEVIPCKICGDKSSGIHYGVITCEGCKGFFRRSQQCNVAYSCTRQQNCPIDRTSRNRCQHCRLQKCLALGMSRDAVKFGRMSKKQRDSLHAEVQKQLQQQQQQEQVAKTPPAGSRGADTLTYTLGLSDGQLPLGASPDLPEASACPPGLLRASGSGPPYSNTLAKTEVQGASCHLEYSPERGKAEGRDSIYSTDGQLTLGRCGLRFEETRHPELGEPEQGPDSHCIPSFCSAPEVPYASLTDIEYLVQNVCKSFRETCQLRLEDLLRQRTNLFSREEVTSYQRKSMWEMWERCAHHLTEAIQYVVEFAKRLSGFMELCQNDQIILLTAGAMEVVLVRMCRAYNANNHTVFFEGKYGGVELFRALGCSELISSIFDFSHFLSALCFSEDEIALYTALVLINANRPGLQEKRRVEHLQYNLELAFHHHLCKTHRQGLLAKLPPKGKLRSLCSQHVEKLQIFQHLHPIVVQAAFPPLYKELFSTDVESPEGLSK
#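 Drosophila S2 cells stably expressing Gal4-DBD/mouse RORγ fusion under metallothionein promoter plus UAS-luciferase; compound 1 h, then 700 uM CuSO4 induction for 20 h at ambient temperature; inhibition read as reduced luminescence.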
# ELG1 repair inh – qHTS screen for small molecules that inhibit ELG1-dependent DNA repair in human embryonic kidney (HEK293T) cells expressing luciferase-tagged ELG1; HEK293T ELG1-luciferase reporter, luminescence, 16 h; DNA damage induced by 5-fluorouridine; Potency, µM (top dose mostly 46.1 µM), for inactives: top-dose activity change, negative = inhibition, actives largely listed as inhibitors; 330,000 compounds, 2.3% hits; further: potency means the concentration at half of the fitted maximal effect; nearly all actives have a fitted effect of over 55% in size
#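 DMSO vehicle served as the neutral condition. Each well held 2,000 cells given 5-fluorouridine plus compound; after 16 hr at 37 °C/5% CO2, ONE-Glo was added and luciferase measured 30 min later.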
# TDP1 cell noCPT – qHTS for Inhibitors of human tyrosyl-DNA phosphodiesterase 1 (TDP1): qHTS in cells in absence of CPT; DT40 Tdp1-/- hTDP1 cells, no CPT, ATP luminescence, 48 h; Potency, µM (series often up to 46.2 µM), without a hit: at the highest dose activity change, negative = growth inhibition, most hits filed as inhibitors; AID 686978, 2013; 420,000 compounds, 15% hits; further: potency means the concentration at half of the fitted maximal effect; nearly all actives have a fitted effect of over 55% in size
#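 Growth of hTDP1-complemented DT40 Tdp1-knockout cells is measured by ATP luminescence after at least 48 hr compound exposure at 37 °C, with DMSO substituting for the 20 nM CPT used in the parallel screen.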
# DT40 TDP1 CPT – qHTS for Inhibitors of human tyrosyl-DNA phosphodiesterase 1 (TDP1): qHTS in cells in presence of CPT | 420,000 compounds, 12% hits | Potency, µM (top dose mostly 46.2 µM), for inactives: at the highest dose activity change, negative = growth inhibition, actives largely listed as inhibitors | chicken DT40 Tdp1-/-;hTDP1 cells + 20 nM CPT, ATP luminescence, 48 h | AID 686979, 2013; further: potency means the concentration at half of the fitted maximal effect; nearly all actives have a fitted effect of over 55% in size
#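 Chicken DT40 Tdp1-/- cells stably complemented with human TDP1 were seeded at 400 cells/well in medium containing 20 nM camptothecin, exposed to pin-transferred compounds, and grown at 37 °C for at least 48 hr. Viability was read as ATP luminescence.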
# IL1B secr inh – qHTS for Inhibitors of Inflammasome Signaling: IL-1-beta AlphaLISA Primary Screen; activity change, % at 57.5 µM; 360,000 compounds, 4.7% hits; THP-1 LPS/ATP IL-1B secretion, AlphaLISA, 16 h; stronger effect = lower value; in the data active means activity change below about -50%; inconclusive means mostly about -30% to -49%
#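 THP-1 cells pretreated 1 hr with compounds (up to 57.5 uM final), then stimulated with LPS (250 ng/mL final) plus ATP (1.25 mM final); secreted IL-1B measured by AlphaLISA after 16 hr, decreased signal indicating inhibition.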
# VP16 counter – VP16 counterscreen qHTS for inhibitors of ROR gamma transcriptional activity; 310,000 compounds, 3.5% hits; Potency, µM (titrated, usually from 53.6 µM), for inactives: at the highest dose activity, negative = inhibition, usual class: inhibitors; AID 2546, 2010; Drosophila S2 Gal4-VP16 UAS-luciferase, luminescence, 20 h;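 further: Gal4-VP16 expression switched on by copper sulfate through the metallothionein promoter; potency means the concentration at half of the fitted maximal effect; nearly all actives have a fitted effect of over 50% in size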
# * hit, by the source's call; i = inactive; u = inconclusive; x = no result shown; [ ] = remark or other dose. Unless noted, the call rests on the fitted dose curve; in most records, active means well fitted curve in the direction sought with a large enough effect; inconclusive means small, poorly fitted or top-dose-only effect, or another doubt; inactive means no such curve, though single readings can be large; an effect the other way counts as inactive or inconclusive. On the % scale 0 is the no-effect control and ±100 the full control effect.
SMILES,RORg inh,ELG1 repair inh,TDP1 cell noCPT,DT40 TDP1 CPT,IL1B secr inh,VP16 counter
O=C(Nc1ccc2ccccc2c1)NC1CCS(=O)(=O)C1 (centres undefined),-3.5%,u,15.3%,-3.3%,-4.4,-15.3%
COc1cccc(C(=O)N2c3ccc(C)cc3C(C)(c3ccccc3)CC2(C)C)c1 (centres undefined),x,x,23.1µM*,u,x,x
Cc1sc(NC(=O)CSc2nc(N)n(CC(=O)c3ccccc3)n2)c(C#N)c1C,18.1%,u,-19.3%,-2.0%,-14.4,-2.0%
COc1ccc(C(CNC(=O)c2ccc(S(=O)(=O)N(C)C)cc2)N2CCCC2)cc1 (centres undefined),17.5%,u,-20.5%,-20.9%,-4.9,0.9%
COc1cccc(C(=O)NNC(=O)C(=O)Nc2cccc3ccccc23)c1,-23.6%,-8.8%,u,u,-5.3,-2.4%
CCOC(=O)C1C(c2ccc3c(c2)OCO3)NC(=O)NC1(O)C(F)(F)F (centres undefined),20.1%,-0.1%,13µM*,9.2µM*,0.0,-0.6%
O=C(O)c1ccc(N2CCCCS2(=O)=O)cc1,14.6%,11.3%,-5.0%,22.7%,4.2,7.5%
O=C(NN1C(=O)/C(=C/c2ccc(O)cc2)SC1=S)c1ccccc1O,-2.9%,0.6%,u,-1.7%,-8.8,16.4%
Cc1ccc2c(=O)n3c(nc2c1)C(Cc1ccc(O)cc1)NC(=O)c1ccc(Cl)cc1-3 (centres undefined),x,9.2%,x,x,x,x
OCc1ccccc1OCCCOc1cccc2cccnc12,24.0%,u,-10.1%,-1.2%,-18.3,-14.7%
O=C(C1CCCN(S(=O)(=O)Cc2ccccc2)C1)N1CCC(Cc2ccccc2)CC1 (centres undefined),0.5%,u,10.3µM*,16.4µM*,-27.9,-7.7%
Cc1cc(N2CCN(c3ncccn3)CC2)nc2c(C)cccc12,13.0%,-1.4%,14.6µM*,u,39.9,4.0%
CC1CCCCN1S(=O)(=O)c1ccc(NC(=O)CSc2nnnn2C)cc1 (centres undefined),10.7%,4.0%,-14.4%,-7.5%,0.0,-9.4%
COc1ccccc1CNC(=O)CCNC(=O)C1CCN(S(=O)(=O)c2ccccc2)CC1,-25.8%,-0.6%,9.5%,-18.9%,20.6,-1.6%
CCOC(=O)c1cccc(NC(=O)c2cncc(Br)c2)c1,u,u,-18.9%,-0.3%,9.6,6.0%
CC1N=C2c3ccccc3N=C(SCC(=O)NCCc3ccc(Cl)cc3)N2C1=O (centres undefined),x,x,-15.1%,u,x,x
OC[C@@H]1CN(Cc2ccc(-c3ccccc3)cc2)C[C@H](n2cnc3c(N4CCCC4)ncnc32)O1,x,x,20.6µM*,18.4µM*,-16.3,x
COc1cccc(-c2cnc3c(NC(C)=O)cc(-c4ccncc4)cn23)c1,x,x,16.4µM*,u,-4.5,x
O=C1C(=O)c2ncccc2-c2cccnc21,-37.6%,x,5.31µM*,5.96µM*,x,-11.7%
CCc1ccc(CN(C)Cc2nc(Cc3ccc(OC)c(OC)c3)no2)nc1,10µM*,-7.4%,u,16.4µM*,0.0,-5.2%
COc1ccc(CN(CCCN)c2ccc(Br)cn2)cc1,x,x,11.2µM*,u,x,x
Cc1cccc(NC(=S)N(CCCN2CCOCC2)C(C)c2cc3ccccc3o2)c1C (centres undefined),10µM*,5.8%,-22.1%,-17.7%,6.7,u
CC(C)CC(=O)NCC1(N(C)C)CCCCC1,x,x,-8.7%,-14.6%,x,x
CCn1cc(C(=O)NCCc2ccccc2)c(=O)c2cc(S(=O)(=O)N(C)C3CCCCC3)ccc21,x,x,-3.8%,5.4%,x,x
CCOC(=O)c1c(C)[nH]c(CCC(=O)NC(C)c2ccccc2)c1C (centres undefined),x,x,18.4µM*,u,x,x
SMILES,RORg inh,ELG1 repair inh,TDP1 cell noCPT,DT40 TDP1 CPT,IL1B secr inh,VP16 counter
Cc1cccc(Cn2c(-c3ccc[nH]c3=O)nc3ccccc32)c1,26.4%,-5.6%,20.6µM*,u,-10.9,u
CN(C)C(=S)Nc1nc2ccccc2s1,0.501µM*,u,2.59µM*,3.66µM*,19.8,1.26µM*
COCCCNC(=O)COc1cc2c(c3oc(=O)c(C)c(C)c13)CCC(C)(C)O2,-9.9%,-0.1%,2.06µM*,u,-6.7,-10.2%
O=C(NC(=S)NCCN1CCOCC1)c1ccc(Cl)cc1,u,u,-9.6%,-0.5%,7.5,u
Oc1ccc(/C(Cc2ccc3ccccc3n2)=N\Nc2ccccc2)c(O)c1,7.7%,7.3%,23.1µM*,u,-97.9*,3.4%
COc1ccc(Cn2c(=O)[nH]c3cc(C(=O)N4CCN(c5ccccc5OC)CC4)ccc3c2=O)cc1,32.4%,20.6µM*,23.1µM*,u,-6.9,3.0%
CC(C)N1CCN(c2ccc(S(=O)(=O)N3CCOCC3)cn2)CC1,-0.6%,3.4%,16.4%,-0.2%,-14.9,-2.0%
Cc1ccc(-c2nc(SCC(=O)NCC3CCCO3)c(-c3ccc(C)cc3)[nH]2)cc1 (centres undefined),14.7%,u,u,u,-23.3,1.3%
Cc1cc(S(=O)(=O)Nc2cc3c(cc2Cl)n(C)c(=O)c(=O)n3C)ccc1F,x,x,u,-22.1%,x,x
Oc1ccc2ccccc2c1CN1CCN(C/C=C/c2ccccc2)CC1,u,u,-13.0%,-33.4%,-76.7*,u
CN(C)S(=O)(=O)c1ccc(NC(=O)CSc2nc3ccccc3n2-c2ccccc2)cc1,41.5%,u,20.6µM*,u,-6.4,-20.2%
Cn1cc(C(=O)O)c(=O)c2cc(S(=O)(=O)N3CCCCC3)ccc21,x,x,u,-22.4%,x,x
COc1ccc(-c2nc(SCC(=O)NC3CCCC3)c(-c3ccc(OC)cc3)[nH]2)cc1,8.4%,u,16.4µM*,u,-10.9,-2.3%
CC(C)C(C(=O)NC1=NCCS1)c1ccc(Cl)cc1 (centres undefined),4.47µM*,-7.9%,u,u,23.4,u
CCOC(=O)N1CCN(C(=O)COC(=O)CNC(=O)c2ccc(Cl)cc2Cl)CC1,x,16.2%,-3.7%,10.9%,0.4,x
O=C1C2C3C=CC(CC3)C2C(=O)N1c1ccc(Cl)cc1Cl (centres undefined),33.3%,5.9%,12.2%,-2.3%,17.9,-5.3%
CCc1ccc(/C=C2\SC(=S)N(CCCC(=O)Nc3nccs3)C2=O)cc1,0.562µM*,25.1%,-20.4%,u,16.9,-11.5%
C[C@H]1CN([C@@H](C)CO)C(=O)CCCn2nncc2CO[C@H]1CN(C)S(=O)(=O)c1ccc(-n2cccn2)cc1,x,x,-10.3%,12.3%,22.7,x
